Consider 44 molecules from ChEMBL document CHEMBL3988442, “University of Dundee, Small-Polar-MMV Screening Library” (2021).

Molecules are shown by their SMILES. In all, about 48,000 compounds went through this assay and about 13,000 (27%) showed an effect of 50% or more. Some of the results follow.

This test relates to Wolbachia pipientis. Description: Anti-Wolbachia Cell-Based Screen. The following applies: 5 µM. Further details: scale not given: in the data most compounds retested in dose-response had high values. It counts as functional.
Take `c1cnc(N2CCOCC3(CNCCO3)C2)nc1` (centres undefined): the “Percent Effect” value is -30.03%.
Consider `COCCN1C[C@@H](C)[C@@]2(COCCN(C(=O)c3ccccn3)C2)C1.O=C(O)C(F)(F)F.O=C(O)C(F)(F)F`, for which the “Percent Effect” value is recorded as -2.288%.
Then `CCS(=O)(=O)NC[C@]12COC[C@H]1CN(Cc1ccccn1)C2.O=C(O)C(F)(F)F.O=C(O)C(F)(F)F`, with 3.316%; and `Fc1cnccc1CN1CCC2(CCNCC2)C1`, with -4.399%.
Then `CNCc1cn(C[C@H]2C[C@@H]3CCN2C[C@@H]3C(=O)NC2CCCCC2)nn1`, with -0.1027%; and `O=C(O)C(F)(F)F.O=C(O)C(F)(F)F.O=C(O)C(F)(F)F.c1cc(CN2CCCC23CCCN(Cc2ccoc2)C3)ccn1` (centres undefined), with 6.786%.
Then `O=S1(=O)C[C@@H]2[C@H](C1)N(Cc1ncc[nH]1)CCN2Cc1cccnc1`, with -2.711%.
As for `Cc1ccc(CN2CCC3(CC2)C(=O)N(C)c2ccccc23)s1.O=C(O)C(F)(F)F`, the “Percent Effect” value is recorded as -4.693%.
`O=C1N(Cc2ccccn2)C[C@H]2CN(C3CCC3)CCN12`: the “Percent Effect” value stood at -6.605%.
`Cl.Cl.c1cncc(COC[C@@H]2CCC[C@@]23CNCCO3)c1`: the “Percent Effect” value turned out to be 86.08%.
With `Cc1cc(NC2CC3(CCN(Cc4cscn4)C3)C2)ncn1` (centres undefined), the “Percent Effect” value is on record as 115%.
Turning to `CC(C)(C)CN1CCCC2(CCN(C(=O)c3ccc(O)nc3)C2)C1` (centres undefined), the “Percent Effect” value is -6.955%.
With `COCc1cncc2c1CCN(Cc1cccs1)C2.O=C(O)C(F)(F)F.O=C(O)C(F)(F)F`, the “Percent Effect” value worked out at 82.87%.
Then `CC[C@]12CN3C[C@](C)(CN(C1)C3c1[nH]c(=O)[nH]c(=O)c1C)C2=O` (some centres undefined), with 105.1%; and `COC[C@]12COC[C@H]1CN(Cc1ccc3ccccc3n1)C2.O=C(O)C(F)(F)F.O=C(O)C(F)(F)F`, with -16.09%; and `Fc1ccccc1CN1CCCC2(CCN(c3ncccn3)C2)C1` (centres undefined), with -4.552%.
On to `Oc1ccc(N2CCN(Cc3ccc(F)cc3Br)CC2)cc1`, for which the “Percent Effect” value was 1.788%.
As to `Cc1ccc(C(=O)N2CC[C@H]3[C@H]2CCN3CC2CCOCC2)cn1`, the “Percent Effect” value is 4.595%.
For `COCCCNC(=O)c1cn(C(C)(C)C)c2ncccc12`, the “Percent Effect” value was 120.5%.
Consider `O=C(c1ccccc1)N1CCOC2CNCC[C@H]21` (some centres undefined), for which the “Percent Effect” value worked out at 121.8%.
Then `CS(=O)(=O)N1CCC2(CCCN(Cc3ccccn3)C2)C1.O=C(O)C(F)(F)F.O=C(O)C(F)(F)F` (centres undefined), with -1.492%.
Then `Cc1noc([C@@H]2C[C@H]3CN(Cc4cc(C)on4)C[C@H]3O2)n1.O=C(O)C(F)(F)F`, with 5.383%.
As for `CN1[C@@H](C(=O)NCC2CC2)C[C@@H]2CN(c3ncccn3)C[C@@H]21`, the “Percent Effect” value is on record as -3.694%.
Consider `CC(=O)N1CCCC2(CN(Cc3ccncc3)CCO2)C1` (centres undefined), for which the “Percent Effect” value is -7.212%.
For the molecule `c1cc(CN2CCO[C@@H]3CNC[C@@H]32)co1`, the “Percent Effect” value was -20.72%.
Consider `COc1ccc(CN2C[C@H]3CCC[C@@H](CN(C)C4CC4)[C@H]3C2)cn1.O=C(O)C(F)(F)F.O=C(O)C(F)(F)F`, for which the “Percent Effect” value turned out to be 14.86%.
Then `CC(C(=O)N1CCCC1)N1CCCN(C(=O)Oc2ccccc2)CC1` (centres undefined), with 21.65%.
Then `Cc1cccc(CN2C[C@@H]3COC[C@H](NS(C)(=O)=O)[C@@H]3C2)n1.O=C(O)C(F)(F)F.O=C(O)C(F)(F)F`, with 86.62%.
Then `CNS(=O)(=O)CC(=O)NC(C)Cc1ccccc1Br` (centres undefined), with -19.16%; and `O=C(N[C@H]1CN(Cc2cccs2)[C@@H]2CCCO[C@H]12)c1cccnc1.O=C(O)C(F)(F)F.O=C(O)C(F)(F)F`, with -1.494%.
Consider `CNC(=O)[C@H]1C[C@@H]2CN(Cc3c(C)noc3C)C[C@@H]2N1C(C)=O.O=C(O)C(F)(F)F`, for which the “Percent Effect” value is on record as -32.47%.
Then `CNC(=O)[C@H]1C[C@@H]2CN(Cc3cccnc3OC)C[C@@H]2N1C(C)=O.O=C(O)C(F)(F)F.O=C(O)C(F)(F)F`, with 92.23%; and `CN(C)Cc1cncc2c1CCN(Cc1cnn(C)c1)C2.Cl.Cl.Cl`, with -9.802%; and `Cl.Cl.c1cc(CN2CCO[C@@H]3CNC[C@@H]32)cs1`, with -7.592%.
For the molecule `CN1CCC2(Cc3ccccc3NC2=O)C1` (centres undefined), the “Percent Effect” value is -15.76%.
Then `Cn1cc(C2SCC(=O)Nc3c2cnn3C(C)(C)C)cn1` (centres undefined), with 109.1%; and `O=C(N1CCCO1)[C@@]12CCO[C@@H]1CCN(Cc1ccccn1)C2.O=C(O)C(F)(F)F.O=C(O)C(F)(F)F`, with 114.4%; and `O=C1CSC(c2ccc(O)cc2)c2sccc2N1` (centres undefined), with -5.574%.
Then `Cc1cccc(CN2C[C@@H](NC(=O)C3CCC3)[C@H]3COC[C@H]32)n1`, with 5.905%; and `Cc1noc(C)c1CN1C[C@@H](OCC(=O)N(C)C)[C@H]2OCCC[C@H]21`, with -2.894%; and `Cc1noc(C)c1CN1CC2(CCCCN2C)CC1=O.O=C(O)C(F)(F)F` (centres undefined), with -9.804%.
Then `Cc1nc(NCc2ccco2)nc2c1COCC21CCNC1.O=C(O)C(F)(F)F` (centres undefined), with -14.58%; and `CCC[C@]12CN3C[C@](C)(CN(C1)C3c1[nH]c(=O)[nH]c(=O)c1C)C2=O` (some centres undefined), with 118.8%.
In the case of `O=C(O)C(F)(F)F.c1cnc(N2CCOCC3(CN(Cc4nccs4)CCO3)C2)nc1` (centres undefined), the “Percent Effect” value is 8.217%.
